We go through 19 compounds from PubChem BioAssay (NCI).

Structures are written as SMILES. This is part of a sample that, as a whole, favours compounds with a hit. Of some 83,000 tested, about 20% had one in any assay.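 Cells were grown in 96-well plates and exposed to the test compound at a single concentration for 48 hours; results are reported as percent growth, with values below 10 considered active.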 Values without a mark were called inactive. Active and inactive are the calls of the source.

Among the test systems are DU-145 prostate; K-562 leukemia; MALME-3M melanoma; MDA-MB-231 breast; RXF 393 renal; SF-268 CNS; SF-295 CNS; SF-539 CNS; UACC-257 melanoma; M14 melanoma.
Holding throughout (experiment): NCI-60 one-dose screen, 48 h (100 = growth as untreated, 0 = no growth, -100 = all killed)
Settings in all cases: 10 µM unless noted

For the compound `c1ccc(-c2nnc(-c3ccccn3)s2)nc1`, the growth was 110% in the experiment on DU-145 prostate; 93.9% with K-562 leukemia; 86.3% in the experiment on MALME-3M melanoma; 95.1% with MDA-MB-231 breast; 109% in the experiment on RXF 393 renal; 95.4% in the experiment with SF-268 CNS. The growth is 100% in the experiment with SF-295 CNS, 99.8% with SF-539 CNS, 96% in the experiment with UACC-257 melanoma and 82.8% with M14 melanoma.

On to `C=C(C)[C@@H]1CC[C@]2(C(=O)O)CC[C@]3(C)[C@H](CC[C@@H]4[C@@]5(C)C[C@@H](CC#Cc6ccc(C(F)(F)F)cc6)[C@H](O)C(C)(C)[C@@H]5CC[C@]43C)[C@@H]12`, for which the growth in the experiment on DU-145 prostate was 22.6%; in the experiment on K-562 leukemia it was 7.68% (active); in the experiment with MALME-3M melanoma, -43.3% (active); in the experiment with MDA-MB-231 breast, -10% (active); with RXF 393 renal, -34.4% (active); in the experiment with SF-268 CNS, 12.6%. Besides, the growth with SF-295 CNS was -21.6% (active); in the experiment on SF-539 CNS it was -59.5% (active); with UACC-257 melanoma, 7.33% (active); in the experiment with M14 melanoma, -51.7% (active).

With `CCCCC(CC)OC(=O)C(Br)CC` (stereo not given), the growth was 107% in the experiment with DU-145 prostate; 83.8% in the experiment on K-562 leukemia; 99.9% with MALME-3M melanoma; 112% with MDA-MB-231 breast; 114% with RXF 393 renal; 98.1% in the experiment with SF-268 CNS. For the same compound, the growth in the experiment on SF-295 CNS is 97.5%; in the experiment on SF-539 CNS, 98.7%; in the experiment with UACC-257 melanoma, 104%; with M14 melanoma, 101%.

Regarding `Cc1nc2ncccc2nc1Nc1ccc(S(=O)(=O)Nc2ccccn2)cc1`, the growth in the experiment on DU-145 prostate was 105%; in the experiment with K-562 leukemia, 106%; with MALME-3M melanoma, 107%; with MDA-MB-231 breast, 89.1%; in the experiment with RXF 393 renal, 109%; with SF-268 CNS, 98.4%. For the same compound, the growth was 104% in the experiment with SF-295 CNS, 97.5% in the experiment with SF-539 CNS, 107% in the experiment on UACC-257 melanoma and 97.5% in the experiment on M14 melanoma.

Consider `COc1ccc(-c2nc(SCCC(C)C)nc(Nc3ccc(F)c(Cl)c3)c2C#N)cc1`, for which the growth in the experiment on DU-145 prostate was 97.7%; with K-562 leukemia it was 56.2%; with MALME-3M melanoma, 84.2%; in the experiment on MDA-MB-231 breast, 100%; in the experiment with RXF 393 renal, 101%; in the experiment with SF-268 CNS, 83%. The growth in the experiment on SF-295 CNS is 78%; in the experiment on SF-539 CNS, 70.3%; in the experiment on UACC-257 melanoma it was 103%; in the experiment with M14 melanoma it was 95%.

`COc1ccc(-c2cnoc2-c2ccc(OC)cc2O)cc1`: the growth with DU-145 prostate is 30.9%; in the experiment with K-562 leukemia, 25%; in the experiment on MALME-3M melanoma, 41.1%; in the experiment on MDA-MB-231 breast, 45.8%; in the experiment with RXF 393 renal it was 23.9%; in the experiment on SF-268 CNS it was 39.9%. For the same compound, the growth in the experiment with SF-295 CNS was 26.9%; in the experiment on SF-539 CNS it was 19.7%; in the experiment with UACC-257 melanoma, 56.7%; in the experiment on M14 melanoma it was 14.9%.

Take `CC(C)(C)n1cc(-c2ccnc(NCCNS(=O)(=O)c3ccc(F)cc3)c2)c(-c2cccc(O)c2)n1`: the growth was 74.9% in the experiment with DU-145 prostate; 15.4% in the experiment on K-562 leukemia; 53.5% with MALME-3M melanoma; 41% in the experiment with MDA-MB-231 breast; 60% with RXF 393 renal; 54.7% in the experiment with SF-268 CNS. Moreover, the growth in the experiment on SF-295 CNS is 42.5%; in the experiment with SF-539 CNS, 58.3%; with UACC-257 melanoma, 64.9%; in the experiment with M14 melanoma, 46.2%.

Turning to `O=C(NS(=O)(=O)c1ccccc1)n1cc(-c2ccncc2)c(-c2ccc(Cl)c(O)c2)n1`, the growth is 104% with DU-145 prostate; 88.9% in the experiment on K-562 leukemia; 27.6% in the experiment on MALME-3M melanoma; 112% with MDA-MB-231 breast; 107% in the experiment on RXF 393 renal; 97.7% with SF-268 CNS. In addition, the growth in the experiment on SF-295 CNS is 107%; in the experiment with SF-539 CNS it was 97.6%; with UACC-257 melanoma, 91.6%; with M14 melanoma, 34.2%.

As to `FC(F)(F)c1cccc(-c2cn3c(ccc4ccccc43)n2)c1`, the growth is 106% in the experiment with DU-145 prostate; 86.5% in the experiment on K-562 leukemia; 102% in the experiment with MALME-3M melanoma; 79.2% in the experiment with MDA-MB-231 breast; 115% in the experiment with RXF 393 renal; 98.7% with SF-268 CNS. For the same compound, the growth with SF-295 CNS was 88.5%; in the experiment on SF-539 CNS, 99.5%; in the experiment on UACC-257 melanoma, 114%; with M14 melanoma, 95.4%.

For the compound `COc1cccc(-c2nc3sccn3c2-c2ccnc(NCCCNS(=O)(=O)c3ccc(F)cc3)c2)c1`, the growth was 34% in the experiment on DU-145 prostate; 17.8% with K-562 leukemia; 39.6% with MALME-3M melanoma; 57.4% with MDA-MB-231 breast; 63.2% in the experiment on RXF 393 renal; 41.2% in the experiment with SF-268 CNS. The growth was 18.6% in the experiment on SF-295 CNS, 67.2% with SF-539 CNS, 35.6% with UACC-257 melanoma and 25.7% in the experiment with M14 melanoma.

Consider `CCN(CC)c1ccc(N=O)cc1`, for which the growth in the experiment with DU-145 prostate is 80.9%; in the experiment on K-562 leukemia it was 23.5%; with MALME-3M melanoma, 71.1%; in the experiment with MDA-MB-231 breast it was 47.4%; with RXF 393 renal it was 72.5%; with SF-268 CNS it was 59.1%. Besides, the growth is 92.7% with SF-295 CNS, 77.2% in the experiment with SF-539 CNS, 33.2% in the experiment with UACC-257 melanoma and 75.3% with M14 melanoma.

Turning to `COC(=O)C(Sc1ccc(Cl)cc1)C1SC(=S)N(Cc2ccccc2)C1=O` (stereo not given), the growth with DU-145 prostate is 102%; with K-562 leukemia, 44%; in the experiment with MALME-3M melanoma, 98.9%; in the experiment on MDA-MB-231 breast, 98.9%; in the experiment on RXF 393 renal, 106%; in the experiment on SF-268 CNS, 87.7%. Also, the growth in the experiment on SF-295 CNS is 75.6%; with SF-539 CNS it was 109%; in the experiment on UACC-257 melanoma it was 92.2%; with M14 melanoma it was 100%.

Take `N/C(=N\C(N)=N\c1nc2ccccc2s1)c1ccncc1`: the growth with DU-145 prostate is 91.1%; in the experiment with K-562 leukemia, 13.1%; in the experiment on MALME-3M melanoma it was 81.5%; with MDA-MB-231 breast it was 55.7%; with RXF 393 renal it was 65.7%; in the experiment with SF-268 CNS, 7.14% (active). In addition, the growth with SF-295 CNS is 74.1%; in the experiment with SF-539 CNS, 68.2%; with UACC-257 melanoma it was 95.3%; in the experiment on M14 melanoma, 49.5%.

On to `CCCCCCCC[C@@H](O)CC(=O)N[C@@H](CC(N)=O)C(=O)N[C@@H](CCC(N)=O)C(=O)N[C@@H](CC(=O)c1cc(C)cc(O)c1C(=O)c1c(O)cccc1O)CC(C)C`, for which the growth with DU-145 prostate was 54%; in the experiment on K-562 leukemia it was 23.8%; with MALME-3M melanoma, 51.3%; with MDA-MB-231 breast, 12.1%; in the experiment on RXF 393 renal, -49.5% (active); in the experiment on SF-268 CNS it was 9.65% (active). Also, the growth was 21% in the experiment with SF-295 CNS, -5.78% (active) in the experiment with SF-539 CNS, 14.9% with UACC-257 melanoma and -12.3% (active) with M14 melanoma.

For the compound `C=C1C(=O)O[C@H]2[C@H]1CC/C(Cn1cc(CNC(=O)/C=C/c3c[nH]c4ccccc34)nn1)=C\CC[C@@]1(C)O[C@@H]21`, the growth is 103% in the experiment on DU-145 prostate; 23.6% in the experiment with K-562 leukemia; 98% in the experiment with MALME-3M melanoma; 99.7% with MDA-MB-231 breast; 84% with RXF 393 renal; 93.5% in the experiment on SF-268 CNS. The growth was 93.3% with SF-295 CNS, 80.4% in the experiment on SF-539 CNS, 74.9% in the experiment on UACC-257 melanoma and 84.3% with M14 melanoma.

As to `COc1ccc(-c2nc3sccn3c2/C=C/C(=O)c2cc(F)cc(F)c2)cc1`, the growth in the experiment with DU-145 prostate was 86.2%; in the experiment with K-562 leukemia, 19.1%; in the experiment on MALME-3M melanoma it was 102%; in the experiment with MDA-MB-231 breast, 62.6%; in the experiment with RXF 393 renal, 54.4%; in the experiment on SF-268 CNS it was 81.8%. The growth in the experiment on SF-295 CNS is 116%; in the experiment with SF-539 CNS, 92.8%; in the experiment on UACC-257 melanoma, 101%; in the experiment on M14 melanoma, 89.2%.

`COc1cc(C2C3=C(COC3=O)Nc3cc4c(cc32)OCO4)cc2c1OCO2` (stereo not given): the growth is -19.5% (active) with DU-145 prostate; 7.92% (active) in the experiment on K-562 leukemia; 53.8% in the experiment with MALME-3M melanoma; 11.1% in the experiment on MDA-MB-231 breast; 18.5% in the experiment with RXF 393 renal; 20.1% in the experiment with SF-268 CNS. Also, the growth is 5.02% (active) in the experiment with SF-295 CNS, -0.0643% (active) with SF-539 CNS, 65.1% in the experiment with UACC-257 melanoma and 5.48% (active) in the experiment with M14 melanoma.

Consider `CC(=O)Oc1csc(N(C(C)=O)c2cccc(C(F)(F)F)c2)n1`, for which the growth in the experiment on DU-145 prostate is 99.2%; with K-562 leukemia it was 105%; in the experiment on MALME-3M melanoma, 88.8%; in the experiment on MDA-MB-231 breast, 71.9%; in the experiment with RXF 393 renal, 103%; in the experiment on SF-268 CNS it was 88.9%. In addition, the growth was 96.5% in the experiment on SF-295 CNS, 91% in the experiment on SF-539 CNS, 88.5% with UACC-257 melanoma and 77.7% in the experiment on M14 melanoma.

On to `COc1ccc2c(c1)OC1=C(C(=O)OC1)C2c1cc(OC)c2c(c1)OCO2` (stereo not given), for which the growth was -17.9% (active) in the experiment on DU-145 prostate; 7.46% (active) in the experiment with K-562 leukemia; 51.2% in the experiment with MALME-3M melanoma; 9.12% (active) with MDA-MB-231 breast; 16.5% in the experiment on RXF 393 renal; 19.7% in the experiment on SF-268 CNS. For the same compound, the growth is 9.01% (active) in the experiment with SF-295 CNS, 1.82% (active) in the experiment on SF-539 CNS, 67.8% in the experiment with UACC-257 melanoma and 7.05% (active) in the experiment on M14 melanoma.
